Measurements taken from PubChem BioAssay.
Measured potencies and affinities stand elsewhere. The source made the active and inactive calls. The limit is not given here; nearly all actives have IC50 up to about 0.91 µM.

The compounds below were run against Calcium-dependent protein kinase 4 (Plasmodium falciparum (isolate 3D7)) (UniProt Q8IBS5) (assay: PfCDPK4 kinase inhibitors, biochemical, TCAMS library (AID 1159588)). Settings: recombinant PfCDPK4, Kinase-Glo ATP depletion luminescence.
Chain of Calcium-dependent protein kinase 4 (Plasmodium falciparum (isolate 3D7)) (Q8IBS5 whole entry, looked up): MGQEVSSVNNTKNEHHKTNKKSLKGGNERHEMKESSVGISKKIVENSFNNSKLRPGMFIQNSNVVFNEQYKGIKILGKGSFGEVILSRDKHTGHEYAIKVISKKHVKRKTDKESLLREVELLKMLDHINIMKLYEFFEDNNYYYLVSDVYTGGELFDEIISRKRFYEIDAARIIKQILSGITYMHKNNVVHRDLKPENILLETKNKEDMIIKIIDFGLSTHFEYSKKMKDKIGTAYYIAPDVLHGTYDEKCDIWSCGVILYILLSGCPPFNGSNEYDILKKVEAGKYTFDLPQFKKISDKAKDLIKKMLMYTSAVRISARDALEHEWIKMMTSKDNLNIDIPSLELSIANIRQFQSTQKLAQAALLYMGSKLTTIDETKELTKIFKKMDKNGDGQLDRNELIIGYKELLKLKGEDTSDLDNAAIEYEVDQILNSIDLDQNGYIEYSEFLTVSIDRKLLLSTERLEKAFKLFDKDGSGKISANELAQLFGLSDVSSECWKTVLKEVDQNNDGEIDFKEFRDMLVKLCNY

outcome, inactive:
O=C1C(=Cc2cc(Cc3ccccc3)ccc2O)SC(=S)N1Cc1ccccc1
CN(Cc1ccc(NC(=O)CCC2CCN(C(=O)/C=C/c3ccc(Cl)c(Cl)c3)CC2)cc1)C1CCOCC1
CC(C)(C)NCC(O)COc1ccc(Cl)cc1C1=NNC(=O)CC1 (stereo not given)
CCc1nc2c(cnn2CC)c(NC2CCOCC2)c1CNC(=O)c1ccoc1C
CN1CCCC1CCNCc1ccc(-c2ccc(CNCCc3ccccc3)cn2)cc1 (stereo not given)
COc1ccc([N+](=O)[O-])cc1N(Cc1ccccc1-c1ccccc1)S(=O)(=O)c1ccc(C(F)(F)F)cc1
Cc1cc(Br)cnc1CCCCN=C1NC(=O)CN1C
CS(=O)(=O)Nc1ccc2c(C3CCN(CCC4CCN(C(=O)/C=C/c5ccc(Cl)c(Cl)c5)CC4)CC3)c[nH]c2c1
O=C(NC1CC1)c1ccc(Cn2c(SCc3cccc([N+](=O)[O-])c3)nc3ccccc3c2=O)cc1
CN1CCN(c2ccc3nc(-c4ccc5nc(-c6ccc(O)cc6)[nH]c5c4)[nH]c3c2)CC1
Cc1nc(-c2cccc(Nc3nccc(NCC(O)c4cccc(F)c4)n3)c2)cs1 (stereo not given)
Cc1ccc(C2(C)CN(CCCOc3cccc(-c4ccc(C(=O)NC(C)C)cc4)c3)CCO2)cc1 (stereo not given)
COc1cc2c(cc1OC)CC(NCCCCCCNCCc1ccc(Cl)cc1)CC2 (stereo not given)
CCOc1ccc(N2CCN(CCCCNC(=O)c3ccc(NC(=O)c4ccc(Cl)cc4)cc3)CC2)c(OCC)c1
CC(C)CCN(Cc1cncn1Cc1cccc(C(F)(F)F)c1)C(=O)c1cncc(-c2ccccc2)c1
CCC1N=C(N)N=C(N)N1OCCCOc1c(Cl)cc(Cl)cc1Cl (stereo not given)
COc1cc(NC(=O)c2sc(-c3ccc(Cl)cc3)cc2NC(=O)c2ccncc2)ccc1OCCN1CCCC1
COc1ccc(-c2cccc(NC(=O)c3cccc(C#N)c3)c2)cc1CN1CCNCC1
O=C(Nc1ccccc1)c1cnc[nH]1
CC(C)NC[C@@H](O)[C@H](Cc1ccccc1)NC(=O)c1cc2c3c(c1)c(C(C)C)cn3CCS(=O)(=O)N2C
CNc1ccc(CNCc2ccc(-c3ccc(-c4nc5ccc(F)cc5[nH]4)cc3)cc2)cc1
CN(C)c1ccc(N2C(N)=NC(N)=NC23CCCC3)cc1
Cc1cc(-c2cnc(N)c(-c3ccc(N4CCN(C)CC4)nc3)c2)cc(C)c1O
CCCCCCCN(Cc1ccc(OC(C)(C)C(=O)OCC)cc1)C(=O)Nc1ccccc1OC(F)(F)F
Cc1cccc2[nH]c(-c3ccc(-c4ccc(CN5CCN(CCO)CC5)cc4)cc3)nc12
Cc1cccc2[nH]c(-c3ccc(-c4ccc(CN5CCN(c6ccc(C#N)cn6)CC5)cc4)s3)nc12
Cc1cccc2[nH]c(-c3ccc(-c4cccc(NC(=O)c5cncn5C)c4)s3)nc12
c1ccc(COc2ccnc(NCCCOc3cccc(CN4CCCCC4)c3)c2)cc1
CCc1sc(-c2ccc(C(C)(C)C)cc2)nc1C(=O)NCCCN1CCCC1=O
COc1cccc(-c2ccc(NC(=O)C3CCCN(Cc4cccc(OC)c4O)C3)cc2)c1 (stereo not given)
COc1ccc(C2CC(c3ccccc3O)=NN2C(=O)c2ccco2)cc1OC (stereo not given)
CC(C)=C(C(=O)OCc1ccccc1)N1C(=O)[C@@H](NC(c2ccccc2)(c2ccccc2)c2ccccc2)[C@H]1[S@@](=O)CC(=O)OC(C)(C)C
CC(C)CNC(=O)c1cncc(-c2cccc(CNC3Cc4ccccc4C3)c2)c1
O=C(/C=C/c1ccc(Cl)c(Cl)c1)NCCCCCN1CCC(NC(=O)Nc2ccc(F)cc2F)CC1
C[C@@H]1CN(c2ccc3occ(C(=O)Nc4ccc(-c5ccncc5)c(Cl)c4)c3c2)C[C@H](C)N1C
CCNc1cc(C(=O)N[C@@H](Cc2ccccc2)[C@H](O)CN[C@H]2C[C@@H]3CC[C@H]2C3)cc(N2CCCCS2(=O)=O)c1
Cc1ccc2c(c1)nc(N)n2C[C@H](O)c1ccccc1
c1ccc(C2CCC(N3CCC(N4CCN(c5ccccc5)CC4)CC3)CC2)cc1 (stereo not given)
CCn1ccc2c3c(N)nc(N)nc3ccc21
Cc1ccc2c(Cl)c(C(=O)N3CC(C)OC(C)C3)sc2c1 (stereo not given)
